# From PubChem BioAssay (NCI)
# About 83,000 compounds went through this panel and 20% of them were active in at least one assay; those are over-represented in the sample as a whole.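 The endpoint reported here, percent growth, reads 100 for growth as untreated, 0 for no net growth and -100 for all cells dead.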 The source made the active and inactive calls. Rule for the calls: active = growth percent below 10; inactive = the rest.
# System: HL-60(TB) leukemia
# Experiment: NCI-60 one-dose screen, 48 h (100 = growth as untreated, 0 = no growth, -100 = all killed)
# Conditions: 10 µM unless noted
row,Structure (SMILES),growth
1,CCCCCOC(=O)c1cccc(NC(=O)CN(CC)CC)c1,101% (inactive)
2,Clc1ccc(Nc2scc3[n+]2CCC3)cc1,98.3% (inactive)
3,CCCCCCCCCCCC[N+](C)(C)Cc1ccccc1,-52.6% (active)
4,CCC1(C)OC(=O)NC1=O (stereo not given),112% (inactive)
5,O=c1ccc(-c2nc(N3CCOCC3)c3ccccc3n2)c[nH]1,95.8% (inactive)
6,O=C(O)c1cccc2cccc(-c3c4ccc(=O)c(O)c-4oc4c(O)c(O)ccc34)c12,67.6% (inactive)
7,O=C(N/N=C\c1cc(Br)cc(Br)c1O)N/N=C/c1cc(Br)cc(Br)c1O,8.67% (active)
8,CN1C(=O)/C(=C/c2ccc(C(=O)Nc3ncc(Cc4ccccc4Cl)s3)cc2)SC1=S,73.1% (inactive)
9,COc1ccc(-c2nc(SC(C)C)nc(NNC(N)=O)c2C#N)cc1,80.3% (inactive)
10,Cn1ccnc1C(=O)/C=C/c1ccc(CC(=O)Nc2ccc(F)cc2)cc1,18.8% (inactive)
11,O=C1/C(=C\c2cccc3nccnc23)SC(=S)N1CCc1ccc(O)cc1,79.5% (inactive)
12,N#Cc1cc(-c2cc3ccccc3o2)oc1N,-49.3% (active)
13,COc1ccc(-c2nn(-c3cccc(NC(=O)Nc4ccccc4)c3)cc2-c2ccncc2)cc1Cl,-10.6% (active)
14,CCOC(=O)/C(C#N)=C\Nc1ccc2ncnc(Nc3ccc(Cl)cc3Cl)c2c1,108% (inactive)
15,Cc1nc(C)c(C(=O)O)cc1C(=O)O,106% (inactive)
16,COc1cc2ncnc(Oc3ccc(NC(=O)Nc4ccc(C5(C#N)CCCC5)cc4)c4ccccc34)c2cc1OC,72.6% (inactive)
17,CN1CCC(COc2cnc(-c3cccc(Cn4nc(-c5cccc(C#N)c5)ccc4=O)c3)nc2)CC1,95.3% (inactive)
18,Fc1ccc(Cc2ccc(F)cc2)cc1,103% (inactive)
19,C/C(Cc1ccc(Cl)cc1)=C(\c1ccc(OCCN2CCCCCC2)cc1)c1ccc(OC(=O)c2ccccc2)cc1,23.1% (inactive)
20,COc1cc(NC(N)=NCCC(C)(C)Oc2ccc(C(F)(F)F)cc2)ncc1C#N,-51.1% (active)

row,Structure (SMILES),growth
1,COc1cc(/C=N\NC(=O)CN2CCN(c3cc4c(cc3F)c(=O)c(C(=O)N/N=C/c3ccc(O)c(OC)c3)cn4C3CC3)CC2)ccc1O,75.4% (inactive)
2,C/C(=C\c1ccc(OCC(=O)O)c(Cl)c1Cl)[N+](=O)[O-],79.8% (inactive)
3,COc1cc(N2C(=O)[C@H](Cl)C2c2ccc(SC)cc2)cc(OC)c1OC (stereo not given in full),-36.1% (active)
4,Nc1ncnc2c1C(c1ccc(Br)cc1)c1sc3c(F)cccc3c1O2 (stereo not given),119% (inactive)
5,C#CCSc1nnnn1-c1ccc(Br)c(C)c1,88.4% (inactive)
6,COc1ccc2cc1Oc1ccc(cc1)C[C@H]1c3cc(c(OC)cc3CCN1C)Oc1c(OC)c(OC)cc3c1[C@H](C2)N(C)CC3,29.8% (inactive)
7,Cc1ccc(-c2csc(NC(=O)CSc3nc(N)cc(N)n3)n2)cc1,48.9% (inactive)
8,Oc1ccc(-c2nc3ccc4[nH]ncc4c3c3c2CCCC3)c(F)c1,0.236% (active)
9,CN1CCN(Cc2ccc(NC(=O)c3cncc(C#Cc4c(N)ncc5c(F)cccc45)c3)cc2C(F)(F)F)CC1,-60.4% (active)
10,O=C1OCC2=C1C(c1cccc(F)c1)c1cc3c(cc1N2CCO)CCC3 (stereo not given),-29.8% (active)
11,CCOC(=O)/C=C1\S/C(=N\Nc2cc(=O)[nH]c3ccccc23)N(c2ccccc2)C1=O,99.1% (inactive)
12,C=C(C)[C@@H]1CC[C@]2(C)[C@H](CC=C3[C@@H]4CC(C)(C)CC[C@]4(CO)CC[C@]32C)[C@@]1(C)CCCN,-68.9% (active)
13,CN(C)c1ccc(C(=NO)c2ccc(N(C)C)cc2)cc1,25% (inactive)
14,CC1=C(C(=O)Nc2ccccc2)C(c2ccc3c(c2)OCO3)NC(=S)N1 (stereo not given),104% (inactive)
15,CCN1C(=O)N(CC)C2C1NN=c1s/c(=C\c3ccc[nH]3)c(=O)n12 (stereo not given),-48% (active)
16,COc1ccc2nc(-c3ccc(-n4cncc4-c4ccc(OC)c(N)c4)cc3)sc2c1,80.7% (inactive)
17,COc1cc2c(Oc3ccc(NC(=O)C4(C(=O)Nc5ccc(F)cc5)CC4)cc3F)ccnc2cc1OCCCN1CCOCC1,-21.4% (active)
18,O=C(O)c1cn(C2CC2)c2cc(N3CCN(C(=O)Nc4nc(-c5ccccc5)cs4)CC3)c(F)cc2c1=O,3.14% (active)
19,CCCCCCCc1n(Cc2ccc3ccccc3c2)c2ccccc2[n+]1Cc1ccc2ccccc2c1,-63.7% (active)
20,COc1cc(-c2csc(NC(=O)Nc3ccc(Cl)c(C(F)(F)F)c3)n2)cc(OC)c1OC,-6.26% (active)
